Laboratory results taken from publication PMC7862700, “An all-to-all approach to the identification of sequence-specific readers for epigenetic DNA modifications on cytosine”.

target: T1, ETV3L (Homo sapiens, UniProt Q6ZN32 1-361); assay: DAPPL (digital affinity profiling via proximity ligation, sequencing); 10 mM Tris-HCl pH 7.5, 50 mM NaCl, 1 mM DTT, 4% glycerol, room temperature, 30 min; GST-TFs on glutathione beads, 16-mer random dsDNA library, 0.1% formaldehyde crosslink after washing; high values mean tight binding; settings: protein: recombinant; tags: N-terminal GST; dsDNA, one strand shown
T1 sequence: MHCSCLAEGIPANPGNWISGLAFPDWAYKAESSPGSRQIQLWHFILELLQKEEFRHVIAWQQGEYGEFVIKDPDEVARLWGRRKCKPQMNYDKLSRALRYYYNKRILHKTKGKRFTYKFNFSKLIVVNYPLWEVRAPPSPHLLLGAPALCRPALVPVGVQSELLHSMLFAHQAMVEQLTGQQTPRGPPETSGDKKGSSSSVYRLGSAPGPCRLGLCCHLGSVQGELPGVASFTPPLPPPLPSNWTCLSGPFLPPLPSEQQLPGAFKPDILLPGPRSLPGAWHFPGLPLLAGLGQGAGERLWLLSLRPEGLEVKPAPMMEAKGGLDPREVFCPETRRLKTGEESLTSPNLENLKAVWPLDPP
Summary of the method: (§1)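 Human transcription factors fused to GST were expressed in yeast, captured on glutathione beads, given DNA barcodes and pooled with a GST-only negative control. Pools were incubated with 200 nmole of a 16-mer random double-stranded DNA library in Tris/NaCl/DTT/glycerol buffer at room temperature for 30 min. They were then washed, crosslinked with 0.1% formaldehyde, proximity-ligated (BsaI/T4 ligase, 1 h, 37 °C), PCR-amplified and sequenced on an Illumina NextSeq500. Binding signal is each 6-mer's read frequency for a factor divided by its frequency for the GST control.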

Row | Sequence | binding signal
1 | CGTACA | 1.17 fold enrichment (6-mer frequency, TF over GST control)
2 | ACTGCG | 1.26 fold enrichment (6-mer frequency, TF over GST control)
3 | AGATGC | 1.09 fold enrichment (6-mer frequency, TF over GST control)
4 | GTTCAA | 1.19 fold enrichment (6-mer frequency, TF over GST control)
5 | TGACAT | 1.28 fold enrichment (6-mer frequency, TF over GST control)
6 | CCGGAA | 5.28 fold enrichment (6-mer frequency, TF over GST control)
7 | GTCTCT | 1.35 fold enrichment (6-mer frequency, TF over GST control)
8 | CGACAT | 1.22 fold enrichment (6-mer frequency, TF over GST control)
9 | AACGAC | 1.15 fold enrichment (6-mer frequency, TF over GST control)
10 | GACCTG | 1.33 fold enrichment (6-mer frequency, TF over GST control)
11 | CGACCA | 1.33 fold enrichment (6-mer frequency, TF over GST control)
12 | GGAACT | 1.71 fold enrichment (6-mer frequency, TF over GST control)
13 | ACTCAC | 1.16 fold enrichment (6-mer frequency, TF over GST control)
14 | GTACAT | 1.32 fold enrichment (6-mer frequency, TF over GST control)
15 | ATGTGG | 1.16 fold enrichment (6-mer frequency, TF over GST control)
16 | GAACCC | 1.19 fold enrichment (6-mer frequency, TF over GST control)
17 | GGAAAA | 1.31 fold enrichment (6-mer frequency, TF over GST control)
18 | ATGTAC | 1.32 fold enrichment (6-mer frequency, TF over GST control)
19 | ATGGAC | 1.21 fold enrichment (6-mer frequency, TF over GST control)
20 | TTCCGT | 1.85 fold enrichment (6-mer frequency, TF over GST control)

Row | Sequence | binding signal
21 | GTGCTC | 1.19 fold enrichment (6-mer frequency, TF over GST control)
22 | GTCTTC | 1.23 fold enrichment (6-mer frequency, TF over GST control)
23 | GCAACT | 1.17 fold enrichment (6-mer frequency, TF over GST control)
24 | GTTCCC | 1.22 fold enrichment (6-mer frequency, TF over GST control)
25 | TCTGTC | 1.19 fold enrichment (6-mer frequency, TF over GST control)
26 | TGGCAC | 1.2 fold enrichment (6-mer frequency, TF over GST control)
27 | AACACG | 1.15 fold enrichment (6-mer frequency, TF over GST control)
28 | GAAGTT | 1.64 fold enrichment (6-mer frequency, TF over GST control)
29 | ACCTCG | 1.22 fold enrichment (6-mer frequency, TF over GST control)
30 | CCGGCA | 1.47 fold enrichment (6-mer frequency, TF over GST control)
31 | ACCGTC | 1.23 fold enrichment (6-mer frequency, TF over GST control)
32 | TGCCTG | 1.28 fold enrichment (6-mer frequency, TF over GST control)
33 | ATGTGC | 1.11 fold enrichment (6-mer frequency, TF over GST control)
34 | CCTGCA | 1.32 fold enrichment (6-mer frequency, TF over GST control)
35 | CAGGAA | 1.53 fold enrichment (6-mer frequency, TF over GST control)
36 | TGCCCC | 1.28 fold enrichment (6-mer frequency, TF over GST control)
37 | TAGGAA | 1.15 fold enrichment (6-mer frequency, TF over GST control)
38 | TGTCTC | 1.3 fold enrichment (6-mer frequency, TF over GST control)
39 | GTTTGA | 1.11 fold enrichment (6-mer frequency, TF over GST control)

target: T2, ETS2 (Homo sapiens, UniProt P15036 1-469); assay: as above; settings: protein: recombinant; tags: N-terminal GST; dsDNA, one strand shown
T2 sequence: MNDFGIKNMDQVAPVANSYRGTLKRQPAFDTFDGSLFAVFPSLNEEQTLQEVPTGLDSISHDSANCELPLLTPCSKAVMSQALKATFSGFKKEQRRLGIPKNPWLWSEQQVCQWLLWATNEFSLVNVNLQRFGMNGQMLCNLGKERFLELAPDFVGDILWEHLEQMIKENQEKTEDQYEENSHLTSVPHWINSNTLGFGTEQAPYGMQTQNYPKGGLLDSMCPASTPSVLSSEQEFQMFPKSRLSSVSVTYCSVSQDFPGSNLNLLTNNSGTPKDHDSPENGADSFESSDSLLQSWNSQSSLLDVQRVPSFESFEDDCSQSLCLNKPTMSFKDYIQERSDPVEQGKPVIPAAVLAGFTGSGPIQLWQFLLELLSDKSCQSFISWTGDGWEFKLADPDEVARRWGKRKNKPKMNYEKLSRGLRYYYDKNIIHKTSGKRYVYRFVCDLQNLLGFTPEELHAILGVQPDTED
Summary of the method: as §1

Row | Sequence | binding signal
40 | CGTACA | 1.18 fold enrichment (6-mer frequency, TF over GST control)
41 | ACTGCG | 1.35 fold enrichment (6-mer frequency, TF over GST control)
42 | AGATGC | 1.09 fold enrichment (6-mer frequency, TF over GST control)
43 | GTTCAA | 1.14 fold enrichment (6-mer frequency, TF over GST control)
44 | TGACAT | 1.3 fold enrichment (6-mer frequency, TF over GST control)
45 | CCGGAA | 5.63 fold enrichment (6-mer frequency, TF over GST control)
46 | GTCTCT | 1.32 fold enrichment (6-mer frequency, TF over GST control)
47 | CGACAT | 1.32 fold enrichment (6-mer frequency, TF over GST control)
48 | AACGAC | 1.19 fold enrichment (6-mer frequency, TF over GST control)
49 | GACCTG | 1.19 fold enrichment (6-mer frequency, TF over GST control)
50 | CGACCA | 1.29 fold enrichment (6-mer frequency, TF over GST control)
51 | GGAACT | 1.88 fold enrichment (6-mer frequency, TF over GST control)
52 | ACTCAC | 1.28 fold enrichment (6-mer frequency, TF over GST control)
53 | GTACAT | 1.36 fold enrichment (6-mer frequency, TF over GST control)
54 | ATGTGG | 1.18 fold enrichment (6-mer frequency, TF over GST control)
55 | GAACCC | 1.13 fold enrichment (6-mer frequency, TF over GST control)
56 | GGAAAA | 1.27 fold enrichment (6-mer frequency, TF over GST control)
57 | ATGTAC | 1.42 fold enrichment (6-mer frequency, TF over GST control)
58 | ATGGAC | 1.24 fold enrichment (6-mer frequency, TF over GST control)
59 | TTCCGT | 1.94 fold enrichment (6-mer frequency, TF over GST control)

Row | Sequence | binding signal
60 | GTGCTC | 1.26 fold enrichment (6-mer frequency, TF over GST control)
61 | GTCTTC | 1.4 fold enrichment (6-mer frequency, TF over GST control)
62 | GCAACT | 1.16 fold enrichment (6-mer frequency, TF over GST control)
63 | GTTCCC | 1.28 fold enrichment (6-mer frequency, TF over GST control)
64 | TCTGTC | 1.23 fold enrichment (6-mer frequency, TF over GST control)
65 | TGGCAC | 1.14 fold enrichment (6-mer frequency, TF over GST control)
66 | AACACG | 1.25 fold enrichment (6-mer frequency, TF over GST control)
67 | GAAGTT | 1.71 fold enrichment (6-mer frequency, TF over GST control)
68 | ACCTCG | 1.11 fold enrichment (6-mer frequency, TF over GST control)
69 | CCGGCA | 1.43 fold enrichment (6-mer frequency, TF over GST control)
70 | ACCGTC | 1.28 fold enrichment (6-mer frequency, TF over GST control)
71 | TGCCTG | 1.28 fold enrichment (6-mer frequency, TF over GST control)
72 | ATGTGC | 1.1 fold enrichment (6-mer frequency, TF over GST control)
73 | CCTGCA | 1.26 fold enrichment (6-mer frequency, TF over GST control)
74 | CAGGAA | 1.75 fold enrichment (6-mer frequency, TF over GST control)
75 | TGCCCC | 1.12 fold enrichment (6-mer frequency, TF over GST control)
76 | TAGGAA | 1.19 fold enrichment (6-mer frequency, TF over GST control)
77 | TGTCTC | 1.26 fold enrichment (6-mer frequency, TF over GST control)
78 | GTTTGA | 1.26 fold enrichment (6-mer frequency, TF over GST control)

target: T3, SPDEF (Homo sapiens, UniProt O95238 1-335); assay: as above; settings: protein: recombinant; tags: N-terminal GST; dsDNA, one strand shown
T3 sequence: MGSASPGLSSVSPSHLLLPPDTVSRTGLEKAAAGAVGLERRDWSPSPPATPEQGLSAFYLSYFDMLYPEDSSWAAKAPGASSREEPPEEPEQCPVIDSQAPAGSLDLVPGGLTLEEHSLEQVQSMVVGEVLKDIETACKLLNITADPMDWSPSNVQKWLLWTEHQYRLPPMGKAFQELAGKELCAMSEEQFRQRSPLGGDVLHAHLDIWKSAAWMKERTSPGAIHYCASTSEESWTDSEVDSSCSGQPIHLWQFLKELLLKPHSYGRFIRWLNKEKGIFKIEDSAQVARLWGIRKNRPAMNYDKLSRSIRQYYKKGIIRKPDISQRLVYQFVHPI
Summary of the method: as §1

Row | Sequence | binding signal
79 | CGTACA | 1.2 fold enrichment (6-mer frequency, TF over GST control)
80 | ACTGCG | 1.24 fold enrichment (6-mer frequency, TF over GST control)
81 | AGATGC | 1.03 fold enrichment (6-mer frequency, TF over GST control)
82 | GTTCAA | 1.22 fold enrichment (6-mer frequency, TF over GST control)
83 | TGACAT | 1.25 fold enrichment (6-mer frequency, TF over GST control)
84 | CCGGAA | 6.22 fold enrichment (6-mer frequency, TF over GST control)
85 | GTCTCT | 1.15 fold enrichment (6-mer frequency, TF over GST control)
86 | CGACAT | 1.4 fold enrichment (6-mer frequency, TF over GST control)
87 | AACGAC | 1.16 fold enrichment (6-mer frequency, TF over GST control)
88 | GACCTG | 1.12 fold enrichment (6-mer frequency, TF over GST control)
89 | CGACCA | 1.24 fold enrichment (6-mer frequency, TF over GST control)
90 | GGAACT | 1.94 fold enrichment (6-mer frequency, TF over GST control)
91 | ACTCAC | 1.22 fold enrichment (6-mer frequency, TF over GST control)
92 | GTACAT | 2.06 fold enrichment (6-mer frequency, TF over GST control)
93 | ATGTGG | 1.05 fold enrichment (6-mer frequency, TF over GST control)
94 | GAACCC | 1.17 fold enrichment (6-mer frequency, TF over GST control)
95 | GGAAAA | 1.12 fold enrichment (6-mer frequency, TF over GST control)
96 | ATGTAC | 1.67 fold enrichment (6-mer frequency, TF over GST control)
97 | ATGGAC | 1.17 fold enrichment (6-mer frequency, TF over GST control)
98 | TTCCGT | 1.91 fold enrichment (6-mer frequency, TF over GST control)

Row | Sequence | binding signal
99 | GTGCTC | 1.05 fold enrichment (6-mer frequency, TF over GST control)
100 | GTCTTC | 1.27 fold enrichment (6-mer frequency, TF over GST control)
101 | GCAACT | 1.11 fold enrichment (6-mer frequency, TF over GST control)
102 | GTTCCC | 1.29 fold enrichment (6-mer frequency, TF over GST control)
103 | TCTGTC | 1.15 fold enrichment (6-mer frequency, TF over GST control)
104 | TGGCAC | 1.12 fold enrichment (6-mer frequency, TF over GST control)
105 | AACACG | 1.22 fold enrichment (6-mer frequency, TF over GST control)
106 | GAAGTT | 1.56 fold enrichment (6-mer frequency, TF over GST control)
107 | ACCTCG | 1.06 fold enrichment (6-mer frequency, TF over GST control)
108 | CCGGCA | 1.67 fold enrichment (6-mer frequency, TF over GST control)
109 | ACCGTC | 1.35 fold enrichment (6-mer frequency, TF over GST control)
110 | TGCCTG | 1.36 fold enrichment (6-mer frequency, TF over GST control)
111 | ATGTGC | 1.23 fold enrichment (6-mer frequency, TF over GST control)
112 | CCTGCA | 1.37 fold enrichment (6-mer frequency, TF over GST control)
113 | CAGGAA | 1.53 fold enrichment (6-mer frequency, TF over GST control)
114 | TGCCCC | 1.21 fold enrichment (6-mer frequency, TF over GST control)
115 | TAGGAA | 1.11 fold enrichment (6-mer frequency, TF over GST control)
116 | TGTCTC | 1.33 fold enrichment (6-mer frequency, TF over GST control)
117 | GTTTGA | 1.11 fold enrichment (6-mer frequency, TF over GST control)
